This note sets out measurements from PubChem BioAssay (NCATS).

Inconclusive results are not listed. Activity calls are given as the source filed them. Calls come from the whole dose curve; as a rule, active = well fitted inhibition curve with a large enough effect; inconclusive = small, poorly fitted or top-dose-only effect; inactive = flat fitted curve, though single readings scatter.

Sequence of Calcium and integrin-binding protein 1 (Homo sapiens) (Q99828 whole entry, looked up): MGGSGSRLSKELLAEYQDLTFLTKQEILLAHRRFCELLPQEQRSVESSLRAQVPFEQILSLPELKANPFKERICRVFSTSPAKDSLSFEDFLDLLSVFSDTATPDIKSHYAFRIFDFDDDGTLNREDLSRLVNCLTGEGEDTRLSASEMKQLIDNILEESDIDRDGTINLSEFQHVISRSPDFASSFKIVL

The test concerns the target Calcium and integrin-binding protein 1 (Homo sapiens) (UniProt Q99828). Put plainly: Primary qHTS for Identification of Calcium Integrin Binding Protein 1 (CIB1) Competitor (AID 1508620).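 Note: GST tagged CIB1 binding a fluorescein labelled alphaIIb integrin peptide tracer; top concentration of the series differs between compounds.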 The settings on record: CIB1-GST / FITC-alphaIIb peptide fluorescence polarization; series mostly up to 57.7 µM. An outline of the steps:
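CIB1-GST (1 uM final) and compound incubated 15 min at room temperature before adding FITC-alphaIIb peptide tracer (100 nM final). Competition for binding read by fluorescence polarization (ex 480, em 540) after another 15 min at room temperature.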
For `CCOc1cc(C=C2C(=O)N(c3ccccc3)N=C2C)cc(Cl)c1OCC(=O)OC`, the result was inactive.
Regarding `CCn1c(-c2nonc2N)nc2cnc(Oc3cccc(NC(=O)c4ccc(OCCN5CCOCC5)cc4)c3)cc21`, the result was inactive.
Turning to `Cc1cc([C@@H](C)Nc2ccccc2C(=O)O)c2nc(N3CCOCC3)cc(=O)n2c1`, the outcome was inactive.
In the case of `S=C(NCc1ccc2c(c1)OCO2)N1CCN(c2ncnc3c2oc2ccccc23)CC1`, the outcome was inactive.
In the case of `O=C(O)[C@@H](c1ccc(OCc2ccc3ccccc3n2)cc1)C1CCCC1`, the result was inactive.
With `CO[C@@H]1[C@H](N(C)C(=O)c2ccccc2)C[C@H]2O[C@]1(C)n1c3ccccc3c3c4c(c5c6ccccc6n2c5c31)C(=O)NC4`, the result was inactive.
`CCOc1cc(N2CCC(O)CC2)ccc1Nc1ncc2c(n1)N(C)c1ccccc1C(=O)N2C`: the result was inactive.
For `COCC(=O)NCC=Cc1ccc2ncnc(Nc3ccc(Oc4ccc(C)nc4)c(C)c3)c2c1` the value was “inactive”; for `CNC(=O)c1ccccc1Sc1ccc2c(/C=C/c3ccccn3)n[nH]c2c1`, “inactive”.
`OC[C@H](Cc1ccccc1)Nc1nc(Oc2ccc3c(c2)CCC3)nc2c1ncn2Cc1ccc(-c2ccccc2)cc1`: the result was inactive.
To `C[C@]1(c2nc3c(C(N)=O)cccc3[nH]2)CCCN1` belongs “inactive”; to `COc1ccc([C@@H]2CC(=O)c3c(O)cc(O[C@@H]4O[C@H](CO[C@@H]5O[C@@H](C)[C@H](O)[C@@H](O)[C@@H]5O)[C@@H](O)[C@H](O)[C@@H]4O)cc3O2)cc1O`, “inactive”; to `COc1c(Cl)cc2c([nH]c3cnccc32)c1NC(=O)c1cccnc1C`, “inactive”.
